For 40 molecules, Potency results are on record in PubChem BioAssay (Tox21).

Several values for one entry are separate records, joined by “and”; a condition that tells them apart may be missing. Equal entries are not always repeated. Results filed as inconclusive are left out. A call without a number means that no potency is given here. Activity calls are given as the source filed them. Calls come from the whole dose curve; as a rule, active = well fitted cell-killing curve with a large enough effect in the repeat runs; inconclusive = weak or mixed curves; inactive = flat fitted curve, though single readings scatter.
Potency is the fitted concentration of half-maximal effect.

A short description of the assay: qHTS assay to identify small molecule antagonists of the estrogen receptor beta (ER-beta) signaling pathway - cell viability counter screen (AID 1259382). Note: nearly all actives have a fitted effect of over 55% in size. The conditions noted are these: ER-beta-UAS-bla HEK293T viability, CellTiter-Glo luminescence, 16 h; series mostly up to 92.4 µM. The source says:
U.S. Tox21 Program National Center for Advancing Translational Sciences [NCATS] NIH Chemical Genomics Center [NCGC] U.S. Environmental Protection Agency [EPA] National Institutes of Environmental Health Sciences [NIEHS] National Toxicology Program [NTP] U.S. Food and Drug Administration [FDA] Tox21 Assay Overview: Estrogen receptor (ER), a nuclear hormone receptor, plays an important role in development, metabolic homeostasis and reproduction. Two subtypes of ER, ER-alpha and ER-beta, have similar expression patterns with some uniqueness in both types. Endocrine disrupting chemicals (EDCs) and their interactions with steroid hormone receptors like ER causes disruption of normal endocrine function. To identify the compounds that inhibit ER signaling, an ER-beta-UAS-bla GripTite cell line (Life Technologies, Madison, WI, USA) containing a beta-lactamase reporter gene under the control of an UAS response element was used to screen Tox21 10K compound library. The cytotoxicity of the Tox21 compound library against the ER-beta-bla cell line was tested in parallel by measuring the cell viability using CellTiter-Glo assay in the same wells.
Tox21 Assay Protocol Summary: ER-beta-UAS-bla HEK293T cells were dispensed at 2,000 cells/4 uL of assay medium containing 2% charcoal stripped FBS per well into black wall/clear-bottom 1536-well plates using a Multidrop Combi (ThermoFisher Scientific, Waltham, MA) dispenser. After the assay plates were incubated at a 37C and 5% CO2 for 6 hr, 23 nL of compounds dissolved in DMSO, positive controls or DMSO only was transferred to the assay plate by a Pintool station (Kalypsys, San Diego, CA), followed by addition of 1 uL (1nM as final concentration) of 17-beta-estradiol (E2) in assay medium using a Flying Reagent Dispenser (FRD, Aurora Discovery, San Diego, CA). The plates were incubated at 37C and 5% CO2 for 16 hr. Then 1 uL of LiveBLAzer B/G FRET substrate was added using a Flying Reagent Dispenser, the plates were incubated at room temperature for 2 hours, and fluorescence intensity was measured by an Envision plate reader (PerkinElmer, Shelton, CT). For cell viability readout that measures cytotoxicity, 4 uL/well of CellTiter-Glo reagent was added into the assay plates using a FRD. After 30 min incubation at room temperature, the luminescence intensity in the plates was measured using a ViewLux (PerkinElmer) plate reader.
On the technique in general: Quantitative high-throughput screening tests each substance at several concentrations.
With `CCCc1c(OCCCCc2nn[nH]n2)ccc(C(C)=O)c1O`, the Potency result is “inactive”. The result for `COc1ccccc1/C=C/C=O` reads “inactive”; that for `Cn1cnc([N+](=O)[O-])c1Sc1ncnc2nc[nH]c12`, “inactive”. As to `COc1ccc(C(=O)CC(=O)c2ccc(C(C)(C)C)cc2)cc1`, the Potency entry is “inactive”. The result for `O=C1OC2(c3cc(Br)c(O)c(Br)c3Oc3c2cc(Br)c(O)c3Br)c2c(Cl)c(Cl)c(Cl)c(Cl)c21` reads “inactive”; that for `O=CCCCC=O`, “inactive”. As for `O=C(c1ccccc1)c1ccccc1O`, the entry is “inactive”; as for `O=C=Nc1ccc(Cc2ccc(N=C=O)cc2)cc1`, “inactive”. As for `Nc1ncnc2nc[nH]c12`, the entry is “inactive”; as for `C/C=C/C(=O)O`, “inactive”.

As for `O=C(c1ccc(OCCN2CCCCC2)cc1)c1c(-c2ccc(O)cc2)sc2cc(O)ccc12`, the Potency was 54.5 µM (active) and 26.6 µM (active).

For `CCCCc1oc2ccccc2c1C(=O)c1cc(I)c(OCCN(CC)CC)c(I)c1`, the Potency is 19.5 µM (active) and 26.6 µM (active).

As to `Cc1[nH]c(=O)c(C#N)cc1-c1ccncc1`, the Potency result is “inactive”. The result for `O=P(O)(O)O` reads “inactive”. For the molecule `CC(CCC(=O)O)(c1ccc(O)cc1)c1ccc(O)cc1`, the Potency result was “inactive”. As for `NC=O`, the entry is “inactive”; as for `CC1=CCC(C(C)(C)O)CC1` (stereo not given), “inactive”; as for `Clc1nc(Cl)c(Cl)c(Cl)c1Cl`, “inactive”. As for `C=C(C)C1CC=C(C)CC1` (stereo not given), the entry is “inactive”. `Cc1ncc[nH]1`: the Potency entry was “inactive”. As for `CC(=O)C1(C)CC2=C(CCCC2(C)C)CC1C` (stereo not given), the Potency entry is “inactive”. The result for `C=C(C)C(=O)OCCOC(=O)C(=C)C` reads “inactive”; that for `CNCCCC12CCC(c3ccccc31)c1ccccc12`, 15.4 µM (active) and 26.6 µM (active); that for `O=CCc1ccccc1`, “inactive”. The result for `CN(C)c1nc(N(C)C)nc(N(C)C)n1` reads “inactive”; that for `CCCCC/C=C/C=C/C=O`, “inactive”; that for `CCOCCOCCO`, “inactive”. The result for `CCOC(=O)C(C#N)=C(c1ccccc1)c1ccccc1` reads “inactive”; that for `CC(C)=CCC/C(C)=C\CO`, “inactive”; that for `c1ccncc1`, “inactive”.

`C=CC(C)(CCC=C(C)C)OC(C)=O` (stereo not given): the Potency result is “inactive”.

As for `CC1=CC2C3CC(C=C3C)C2C1` (stereo not given), the Potency result was “inactive”. The result for `COc1c(Cl)c(Cl)c(Cl)c(Cl)c1Cl` reads “inactive”; that for `c1cc(-c2ccncc2)ccn1`, “inactive”; that for `CCC(C)OC(=O)c1ccc(O)cc1` (stereo not given), “inactive”.

Take `C[C@]12CC[C@H]3[C@@H](CCC4=CC(=O)CC[C@@]43C)[C@@H]1CC[C@@H]2C(=O)CO`: the Potency result was “inactive”. As for `OC1CCCCCCCCCCC1`, the entry is “inactive”; as for `OC(CCl)CCl`, “inactive”. As for `CCC(C)(O)CCCC(C)C` (stereo not given), the entry is “inactive”; as for `Cc1c(OCC(F)(F)F)ccnc1CS(=O)c1nc2ccccc2[nH]1` (stereo not given), “inactive”.
